LASV entry inh – Lassa virus entry inhibition; Lassa virus pseudotype entry inhibition, cell reporter; 300,000 tested, 1.2% active; Potency, µM (series often up to 37.9 µM), without a hit: at the top dose activity change, negative = inhibition, usual class: inhibitors; AID 540256; calls by dose curve; tested in HEK293 cells; also: potency is read from the fitted curve at half-maximal effect; % is scaled to controls: 0 for no effect and ±100 for the full control effect; nearly all actives have a fitted effect of over 50% in size
Shiga toxin inh – blocks Shiga toxin action in Vero cells; Vero cells, Shiga toxin protein synthesis inhibition reporter; inhibition, % at 38.7 µM; 290,000 tested, 9.2% active; in the data active = inhibition mostly above about 28%, no sharp cut-off; inactive = mostly below about 43%; also: 0% is about no effect
Pf growth 48h – P. falciparum growth inhibition at 48 hours (one generation). P. falciparum luciferase growth in erythrocytes, 48 h. Potency, µM (highest dose often 28.7 µM), without a hit: at the highest dose activity change, negative = inhibition, usual class: inhibitors. 310,000 tested, 5.9% active. AID 504832; also: potency is read from the fitted curve at half-maximal effect; % is scaled to controls: 0 for no effect and ±100 for the full control effect
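Here the parasites carry a stable luciferase gene and grow inside erythrocytes in Albumax-based RPMI medium with compound for one erythrocytic cycle. Activity is scored as loss of luminescent signal.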
MARV entry inh – blocks Marburg virus binding to or entry into cells; Marburg virus pseudotyped entry inhibition, cell reporter; Potency, µM (series often up to 37.8 µM), inactives show at the highest dose activity change, negative = inhibition, usual class: inhibitors; 300,000 tested, 1.8% active; AID 540276; calls by dose curve; tested in HEK293 cells; also: potency is read from the fitted curve at half-maximal effect; % is scaled to controls: 0 for no effect and ±100 for the full control effect
Cycloheximide cs – affects cycloheximide protein synthesis inhibition readout, counter-screen | max response, % | cell reporter, cycloheximide protein synthesis inhibition counterscreen | 300,000 tested, 12% active; in the data active = max response mostly above about 13%, no sharp cut-off; inactive = mostly below about 14%; also: read at 38.3 µM for the half of the compounds with a filed dose; 0% is about no effect
Pf growth 96h – inhibits malaria parasite growth, 96 h. P. falciparum luciferase reporter growth, 96 h. Potency, µM (titrated, usually from 28.7 µM), inactives show at the top dose activity change, negative = inhibition, usual class: inhibitors. 320,000 tested, 6.9% active. AID 504834; also: potency is read from the fitted curve at half-maximal effect; % is scaled to controls: 0 for no effect and ±100 for the full control effect
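Compounds incubated with erythrocytes infected by luciferase-expressing P. falciparum (2% hematocrit, 0.05% parasitemia final) for 96 hours, 37 C in 5% CO2. Growth inhibition scored as decreased luciferase luminescence.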
* marks the source's active call; other numbers are inactive results; ? = inconclusive; · = no result shown; [ ] = another dose, or the depositor's remark. Shown are actives, neighbours in structure and some others; about 19% of the full set was active somewhere. Unless noted, calls follow the shape of the dose curve; as a rule, active = well fitted inhibition curve with a large enough effect; inconclusive = small, poorly fitted or top-dose-only effect, or another doubt; inactive = no such curve, though single readings can be large or run the other way.

SMILES | LASV entry inh | Shiga toxin inh | Pf growth 48h | MARV entry inh | Cycloheximide cs | Pf growth 96h
Cc1ccccc1CN1CCc2cc([N+](=O)[O-])ccc21 | -24%[46.1 µM] | 27 | ? | ? | 9 | ?
O=C(CN1C(=O)NC2(CCCCCCC2)C1=O)Nc1cccc(Br)c1 | -15% | · | · | -45% | · | ·
Cc1cc(F)ccc1NCC(=O)Nc1ccccc1Br | 16% | 116* | ? | 18% | 26* | ?
O=C(N/N=C/c1ccc([N+](=O)[O-])o1)c1cc(-c2ccc(-c3ccccc3)cc2)nc2ccccc12 | ? | 101* | ? | ? | 32* | ?
Cc1ccc(C(=O)N2CCN(c3ccccc3)CC2)cc1S(=O)(=O)N1CCCC1 | ? | -6 | ? | ? | -5 | 12%
COC(=O)c1ccc(CSc2nc3ccccc3s2)o1 | -3% | 48* | 72% | 0% | 56* | 0%
Nc1nnc(SCCCC(=O)c2ccc(Br)cc2)s1 | 10% | 67* | 11% | 18%[46.1 µM] | 58* | -7%
O=C(Nc1ccccc1F)c1ccc2ncsc2c1 | · | 149* | 78% | · | 61* | 159%
CC(C)Cc1cc(C(=O)Nc2cc(Cl)ccc2Cl)no1 | · | 7 | 1% | · | -2 | 39%
O=C(O)CCC(=O)Nc1ccc(-c2nc3ccc(C(=O)c4ccccc4)cc3[nH]2)cc1 | 17% | · | 67% | 4% | 21* | ?
CCOc1ccc(N(CC(=O)NCCSCc2ccc(Cl)cc2)S(C)(=O)=O)cc1 | · | -3 | 0% | · | 1 | ?
Fc1cccc(Cl)c1CNCCCSc1ncccn1 | · | 12 | -11% | · | 4 | 13µM*
COc1ccc(NC(=O)c2ccc(-c3ccc(-c4noc(C)n4)cc3C)cc2)cc1N1CCN(C)CC1 | ? | · | 3.3µM* | 2.5µM* | · | 2.6µM*
Cc1c(NC(=O)COc2cccc3c2OC(C)(C)C3)c(=O)n(-c2ccccc2)n1C | · | 6 | -2% | 5% | -7 | 0%
COc1c(Cl)cc(Cl)cc1/C=N/NC(=O)c1nnn(-c2nonc2N)c1CN1CCC(C)CC1 | 1%[46.1 µM] | -3 | ? | -29%[46.1 µM] | -2 | -12%
Cc1cc(C(=O)Nc2ccncc2)ccc1[N+](=O)[O-] | 11% | 43 | · | ? | 26* | 18%
O=C1C=C(NCc2ccco2)CC(c2ccc(Cl)cc2)C1 (stereo unspecified) | -13% | -11 | -12% | -5% | -2 | -12%
CCOC(=O)c1c(C)n(CCOc2ccccc2)c2ccc(O)cc12 | -11% | 13 | -12% | 1% | 7 | ?
CN1CCc2c(sc3c2C(=O)NC(c2cccc(OC(=O)c4cccs4)c2)N3)C1 (stereo unspecified) | 9% | 70* | 116% | ? | 45* | ?
COc1cccc(C2SCC(=O)N2c2ccc(Cl)cc2)c1OC (stereo unspecified) | -17% | -3 | ? | ? | -5 | -4%
O=C(Nc1ccc2c(c1)C(=O)NC2=O)c1cccc(Cl)c1 | · | -1 | 49% | · | 1 | 76%
Cc1ccc(/C=C(\C#N)C(=O)N2CCCC2)c(C)c1 | 21%[46.1 µM] | 125* | 37% | 7%[46.1 µM] | 37* | 20%
Cc1ccc(S(C)(=O)=NC(=O)c2cc(C)on2)cc1 (stereo unspecified) | ? | -3 | -7% | 21% | 1 | -5%
Cc1cccc(NC(=O)Cn2c(=O)n(-c3ccccc3Cl)c(=O)c3c(C)c(C(=O)N(C)C)sc32)c1 | 7%[46.1 µM] | · | · | · | · | ·
Cc1ccc2nc(C)cc(N3CCOCC3)c2c1 | -4% | 38 | 1% | 3% | 1 | ·
SMILES | LASV entry inh | Shiga toxin inh | Pf growth 48h | MARV entry inh | Cycloheximide cs | Pf growth 96h
CC(C)N(Cc1ccc(F)cc1)C(=O)c1cc2ccccc2oc1=O | · | 55* | 7% | · | 43* | 0%
COc1ccc(NC(=O)COc2ccccc2Cc2ccccc2)cc1S(=O)(=O)N1CCOCC1 | -21%[46.1 µM] | · | 12µM* | -28% | · | 5.2µM*
NNc1nc2ccc(Cl)cc2s1 | ? | 83* | 84% | 3% | 42* | 0%
Cc1c(/C=N/n2cnnc2)c2ccccc2n1C | 7% | -7 | 16% | 7% | -3 | ·
O=C(c1ccc2ccccc2n1)N(CCO)Cc1ccccc1 | · | -10 | -21% | · | -3 | 3%
Cc1sc2ncnc(-n3nnc4ccccc43)c2c1C | · | 18 | -2% | · | -1 | 0%
O=C(Nc1ccc(F)cc1F)c1cccn(Cc2ccccc2)c1=O | ? | 41 | 15µM* | -15%[46.1 µM] | 37 | 81%
Cc1cc(C)c(NC2=CC(=O)CC(C)(C)C2)c(C#N)c1 | -17% | 30 | -11% | -1% | -4 | 6%
CC(/C=C/c1ccco1)=N/NC(=O)OC(C)(C)C | 0% | 52 | 36% | 0% | 23* | 2%
O=C(Nc1ccc(Oc2c(F)c(F)c(F)c(F)c2F)cc1)OC1CCN2Cc3ccccc3N=C12 (stereo unspecified) | ? | 30 | ? | ? | -1 | 2.6µM*
O=C(CCSc1ccccc1)Nc1ccccc1Br | -27%[46.1 µM] | 74* | ? | -1%[46.1 µM] | 40* | 37%
COc1cccc(C2CC(C(F)(F)F)n3ncc(C(=O)Nc4c(C)n(C)n(-c5ccccc5)c4=O)c3N2)c1 (stereo unspecified) | 4% | -8 | -14% | ? | -2 | ?
CCOC(=O)c1ccc(-n2ccnc2)c(NC(=O)c2ccc(C(C)(C)C)cc2)c1 | -13% | -13 | 13µM* | ? | -4 | 15µM*
CC[N+](CC)(CC#Cc1ccccc1)CC#Cc1ccccc1 | ? | 15 | 1.5µM* | ? | -2 | ?
c1ccc(OCCSc2nnc3sc4ccccc4n23)cc1 | 10µM* | 45* | 183% | 2.1µM* | 16 | 20%
N#CCCn1cc(C(=O)N2CCOCC2)c(-c2ccc3c(c2)OCCO3)n1 | 20%[46.1 µM] | 23 | 11% | ? | 9 | 73%
O=C1CCCN2N=C(SCC(=O)Nc3ccc(OC(F)(F)F)cc3)SC2=N1 | 10% | 37 | -17% | -7%[46.1 µM] | -3 | 12µM*
COc1ccc(-c2cc(C(=O)N3CCN(C(c4ccccc4)c4ccccc4)CC3)no2)cc1OC | -2% | 25 | 7.4µM* | ? | 2 | -7%
Brc1ccc(-c2noc(CCc3ccccc3)n2)o1 | · | 84* | · | · | 17* | ?
O=C(Nc1cnc2sccn2c1=O)c1ccc(Cl)cc1Cl | ? | 120* | 106% | ? | 38* | ·
COc1cc2c(cc1OC)C(C)N(C(=O)c1cc3n(n1)C(C(F)(F)F)CC(c1ccco1)N3)CC2 (stereo unspecified) | -28% | 23 | 6.6µM* | ? | 3 | ·
COc1ccc(C2N(c3ccccc3)CCN2c2ccccc2)cc1O | -5% | 59* | 22% | 20%[46.1 µM] | 26* | 17%
Cc1ccc(/C=C/C(=O)NCC2COc3ccccc3O2)o1 (stereo unspecified) | -7% | 18 | -5% | 7%[46.1 µM] | 16* | ?

Screening results: PubChem, National Center for Advancing Translational Sciences (NCATS)
